LEDGF integ inh: blocks HIV-1 LEDGF/p75-dependent DNA integration. TR-FRET IN-LEDGF/p75 DNA integration, Eu/Cy5. inhibition, % at 3.7 µM. hit rate 0.64% among 370,000. AID 743269;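 active = inhibition above the screen-wide mean plus 3 SD, cut at about 13% in these data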;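 note: signal is the Cy5 over europium emission ratio at 671 and 618 nm; 0% = plate median of compound wells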
Rin1 Abl inh: inhibitors of human Rin1-Abl protein interaction; P00519+Q13671; TR-FRET Rin1/Abl binding, biochemical; inhibition, % at 7.35 µM; hit rate 0.4% among 360,000; AID 588664; in the data active = inhibition above about 5%, passing the limit was not always enough
MBD2 inh: MBD2-methylated oligo binding inhibition. Q9UBB5. TR-FRET, MBD2 binding to methylated oligonucleotide. inhibition, % at 4.4 µM. hit rate 0.31% among 370,000. AID 686964; in the data active = inhibition above about 13%
UHRF1 MBD2 ctr: UHRF1 methyl-DNA binding inhibition | UHRF1 binding to methylated oligo, TR-FRET | hit rate 0.75% among 370,000 | inhibition, % at 4.4 µM; in the data active = inhibition above about 21%;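 note: UHRF1 SRA domain binding a hemimethylated CpG hairpin DNA probe; 0% = median of test compound wells and 100% = reference inhibitor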
Target sequence (Q96T88 whole entry, looked up, the tested form may be a part): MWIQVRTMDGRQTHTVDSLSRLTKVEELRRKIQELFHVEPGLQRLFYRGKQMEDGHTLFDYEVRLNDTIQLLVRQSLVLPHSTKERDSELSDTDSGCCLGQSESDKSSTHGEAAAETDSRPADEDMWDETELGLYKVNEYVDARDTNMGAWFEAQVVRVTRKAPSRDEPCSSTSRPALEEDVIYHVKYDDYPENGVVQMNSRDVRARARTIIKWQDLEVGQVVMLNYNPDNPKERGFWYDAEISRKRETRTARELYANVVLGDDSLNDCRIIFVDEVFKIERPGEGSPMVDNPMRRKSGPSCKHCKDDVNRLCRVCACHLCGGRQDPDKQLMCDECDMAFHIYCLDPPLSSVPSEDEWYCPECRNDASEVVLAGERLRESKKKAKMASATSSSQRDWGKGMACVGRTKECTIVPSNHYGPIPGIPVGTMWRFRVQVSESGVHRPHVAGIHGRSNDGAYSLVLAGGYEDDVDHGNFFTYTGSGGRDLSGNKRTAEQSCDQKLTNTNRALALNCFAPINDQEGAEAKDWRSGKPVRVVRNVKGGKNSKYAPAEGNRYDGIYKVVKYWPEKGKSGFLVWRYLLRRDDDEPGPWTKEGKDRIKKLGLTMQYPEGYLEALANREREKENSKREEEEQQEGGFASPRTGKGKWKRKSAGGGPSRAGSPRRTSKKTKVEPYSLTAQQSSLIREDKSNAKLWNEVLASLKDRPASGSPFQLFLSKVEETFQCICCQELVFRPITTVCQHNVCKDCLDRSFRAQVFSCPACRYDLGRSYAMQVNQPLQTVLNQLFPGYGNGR
TCR CD3 inh: human TCR-CD3 binding inhibition | TAMRA-labeled TCR probe fluorescence, biochemical | inhibition, % at 9.4 µM | hit rate 0.37% among 360,000 | AID 651800; in the data active = inhibition above about 19%;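 note: recombinant mutant TCR 2C K166C tagged with TAMRA read by polarization; 0% = receptor in buffer alone and 100% = receptor with positive control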
Rin1-Abl confirm: confirmation of inhibitors of human Rin1-Abl interaction | shares compounds with Rin1 Abl inh | TR-FRET Rin1-Abl binding, purified proteins | inhibition, % at 7.35 µM | hit rate 49% among 1,300 | AID 602124
GFP quench: quenches GFP fluorescence, counter-screen for Rin1-Abl inhibitors. shares compounds with Rin1 Abl inh. inhibitors/quenchers counterscreen. inhibition, % at 6.75 µM. hit rate 8.5% among 1,300;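 note: ABL1-eGFP fusion protein alone without its partner RIN1-SBP; 0% = protein with vehicle and 100% = wells lacking protein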
GFP quench DR: quenches GFP in dose response, Rin1-Abl counter-screen | shares compounds with Rin1 Abl inh | AID 602182 | 230 tested, under 10 active | IC50, µM | GFP fluorescence interference/quenching counterscreen; call rule not given here;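 note: ABL1-eGFP fusion protein alone without its RIN1 binding partner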
* = called active by the depositor; / = no result given; ! = a repeat was not active. Most compounds without a hit are left out; they make up all but 2% or so of the library. Cut-off read from the data, not from the text of the source, unless noted: active = inhibition above about 6.5%; inactive = the rest.

SMILES	LEDGF integ inh	Rin1 Abl inh	MBD2 inh	UHRF1 MBD2 ctr	TCR CD3 inh	others
Cc1ccc(Nc2nc3ccccc3s2)c(C)c1	2	6.9*	2	4	4	Rin1-Abl confirm=0;GFP quench=0
COC(=O)c1ccc(NC(=O)Cn2nc(C)c3ccccc3c2=O)cc1	-3	-2	0	4	-2
O=C(CSc1nnc(-c2ccccn2)n1-c1ccc(Cl)cc1)Nc1ccc(S(=O)(=O)Nc2nccs2)cc1	1	/	0	3	/
CN1CCc2cccc3c2[C@H]1Cc1ccc(O)c(O)c1-3	12	16*!	4	15	-8	Rin1-Abl confirm=11*;GFP quench=11*
COCc1cc(CN2CCCC2)c(O)c2ncccc12	7	22*	-8	-16	3	Rin1-Abl confirm=5;GFP quench=-3
Cc1ccc[n+](CC(=O)Nc2ccc(C)c(C)c2)c1	-2	-2	0	-1	5
Cc1ccc(-n2c(SCc3cc(=O)n4ccsc4n3)nnc2-c2cccnc2)c(C)c1	0	17*	2	-2	6	Rin1-Abl confirm=19*;GFP quench=0;GFP quench DR=>68
c1ccc2sc(-c3csc4c3CCNC4)nc2c1	-2	/	-4	-13	/
O=c1cc(SCc2ccccc2)nc[nH]1	0	89*	-4	5	-8	Rin1-Abl confirm=98*;GFP quench=1;GFP quench DR=>68
CCOc1ccc2nc(SCC(=O)N(CC(C)C)c3c(N)n(CC(C)C)c(=O)[nH]c3=O)[nH]c2c1	-2	1	-1	-2	2
COc1ccccc1N1CCN(Cc2cc(Br)c(O)c3ncccc23)CC1	4	9.7*	-1	-10	3	Rin1-Abl confirm=0;GFP quench=2
Cc1cc(C(=O)Nc2ccc(S(=O)(=O)N3CCOCC3)cc2)ccc1[N+](=O)[O-]	5	0	0	-3	8
C[C@H](NC(=O)c1ccco1)C(=O)NNC(=O)COc1cccc(C(F)(F)F)c1	3	-1	-5	-2	0
COc1ccc(N2CC(C(=O)N3CCOCC3)CC2=O)cc1 (stereo not drawn)	-2	0	0	-1	-1
CC(=O)Oc1ccc2c(=O)c(Oc3ccccc3)coc2c1OC(C)=O	1	5.5*	3	14	10	Rin1-Abl confirm=1;GFP quench=4
COc1cc(CNCCc2ccccc2F)ccc1OCc1ccc(Cl)nc1	-2	7.5*	0	0	-4	Rin1-Abl confirm=7.2*;GFP quench=-2
COc1ccc(N2CCN(c3nc4c(c(=O)n(C)c(=O)n4C)n3Cc3ccccc3)CC2)cc1	3	5.8*	8	1	-5	Rin1-Abl confirm=7.7*;GFP quench=0
COC(=O)CSc1nc(SC)nc2c1sc1nc(-c3ccco3)c3c(c12)CC(C)(C)OC3	3	1	2	24*	0
O=C(NCCOc1nc(N2CCOCC2)nc(N2CCOCC2)n1)Nc1ccccc1	-2	6.9*	-1	7	-2	Rin1-Abl confirm=2;GFP quench=-2
COc1cc(CN2CC(=O)N(c3cc(Cl)ccc3C)C2=S)cc(OC)c1OC	7	1	-7	-1	1
COC(=O)[C@]12C[C@H](CC(=O)N3CCN(C(=O)C4CC4)CC3)C(=O)N(Cc3ccco3)C1=C[C@H](C1CCCC1)O[C@@H]2C	0	/	-7	-1	/
CC1(C)CC(=O)N(CC(=O)N2CCN(c3cccc(C(F)(F)F)c3)CC2)c2ccccc2S1(=O)=O	1	/	1	0	/
OC(CC#CCN1CCCCC1)(c1ccccc1)c1ccccc1	-5	4	-1	1	-2
Cc1noc(C)c1NC(=O)Nc1ccc2c(c1)C(=O)N([C@H](C)CO)C[C@H](C)[C@@H](CN(C)S(=O)(=O)c1ccccc1)O2	-4	9.2*	-1	-1	8	Rin1-Abl confirm=0;GFP quench=1
CCN(CC)C(=O)[C@H]1C[C@@H]2[C@H](C[C@@H](c3ccccc3)[C@H]1C)N(c1ccc(F)cc1)C(=O)N2C/C=C(\C)CCC=C(C)C	0	/	6	1	-1
SMILES	LEDGF integ inh	Rin1 Abl inh	MBD2 inh	UHRF1 MBD2 ctr	TCR CD3 inh	others
CCN(CC)C(=O)N1CCN(Cc2ccc3c(c2)OCO3)CC1	-1	-8	-5	0	8
COc1ccc(Br)c(C=O)c1OS(=O)(=O)c1ccc(C)cc1	16*	0	-1	-2	2
CN(C(=O)c1ccc(NC(=O)Cc2ccc(NC(=O)C3CCN(C(=O)C4CCCC4)CC3)cc2)cc1)C1CC1	1	78*	-3	-1	0	Rin1-Abl confirm=84*;GFP quench=-1
CCN(C(=O)CSc1nnnn1C)C1CCCCC1	3	-2	-1	-3	-3
Cc1ccc(-n2c(SCC(=O)N3CCCc4ccccc43)nnc2-c2cccnc2)c(C)c1	-2	8.7*	0	2	-3	Rin1-Abl confirm=13*;GFP quench=0
N#CCn1c(CN2CCCC2)nc2ccccc2c1=O	0	1	2	1	-2
N#CC(=C1Nc2ccccc2N1)S(=O)(=O)c1ccccc1	-1	9.5*	-6	-3	5	Rin1-Abl confirm=-3;GFP quench=1
Cc1cc(Nc2ccccc2Cl)c2ccccc2n1	-2	3	-2	-1	0
Cc1cc(N2CCNC[C@H]2C)ccc1N1CCN(Cc2ccccc2)[C@H](C)C1	-1	/	1	1	0
CC(C)OC(=O)CSc1nnc(Cc2ccccc2)n1C	-3	8.9*	4	4	-3	Rin1-Abl confirm=-2;GFP quench=0
O=C(CC1SCCNC1=O)Nc1ccc(F)c(Cl)c1 (stereo not drawn)	-2	21*	-1	1	3	Rin1-Abl confirm=21*;GFP quench=1;GFP quench DR=>68
O=C(c1ccc(Cl)c(Cl)c1)N1CCC(=O)N(C(COCc2cccc(C(F)(F)F)c2)Cc2ccccc2)CC1 (stereo not drawn)	-2	23*	-2	0	-1	Rin1-Abl confirm=24*;GFP quench=-1
COC(=O)C[C@H]1c2cc(C(F)(F)F)ccc2S(=O)(=O)N1c1ccc(N(C)C)cc1	-4	0	-1	0	6
CNC(=O)c1ccccc1C1(O)c2ccccc2CCc2ccccc21	-3	/	-1	1	-1
COc1ccc(OC)c(CCNC(=O)c2ccc(NC3=NC4CS(=O)(=O)CC4S3)cc2)c1 (stereo not drawn)	-1	12*	9	1	-6	Rin1-Abl confirm=13*;GFP quench=0
O=C(O)/C=C/C(=O)Nc1ccc(-n2ccc(C(F)(F)F)n2)cc1	5	6.4*	-2	1	-1	Rin1-Abl confirm=0;GFP quench=1

High-throughput results as filed in PubChem BioAssay.
